Source: PubChem (several laboratories)
hgDAF-12 ag: agonists of H. glycines DAF-12 nuclear receptor; hit rate 1.8% among 370,000; HEK293 GAL4-hgDAF12 UAS-luciferase reporter, agonist luminescence; normalized to butyrate control; activation, % at 6.8 µM;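 active means activation above a cutoff set at the mean of all screened compounds plus 3 SD, cut at about 10% in these data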
Wnt act: activates Wnt/beta-catenin signaling in a reporter cell assay | activator, plate reader | activation, % at 9.35 µM | hit rate 1.2% among 300,000 | AID 743398; in the data active means activation above about 30%, passing the limit was not always enough; inconclusive means no clear call, values can overlap the other calls
DAX1 StAR inh: DAX1 (NR0B1) inhibition, primary screen; HEK293T StAR-luciferase reporter, SF-1/DAX-1 repression relief; inhibition, % at 6.8 µM; hit rate 1.1% among 370,000;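 active means inhibition above the mean over all tested compounds plus 3 SD, cut at about 3.6% in these data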;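 further: higher inhibition means more luminescence from relief of DAX-1 repression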
ssDAF-12 act: activators of S. stercoralis DAF-12 nuclear receptor; activation, % at 6.8 µM; hit rate 1% among 370,000; AID 652126; HEK293 ssDAF-12/GRIP1 lit1-tk-luc reporter, luminescence; % of 3 µM dafachronic acid response;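 active means activation above the mean over all tested compounds plus 3 SD, cut at about 0.9% in these data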
hcDAF-12 act: activators of H. contortus DAF-12 nuclear receptor | hit rate 1.4% among 370,000 | HEK293 hcDAF-12 lit1-tk-luc reporter, luminescence; 0% DMSO, 100% Δ7-dafachronic acid | activation, % at 6.8 µM;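 active means activation above the mean of all tested compounds plus 3 SD, cut at about 5.5% in these data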
esBAF inh: inhibitors of esBAF chromatin remodeling in mouse ES cells | Bmi1-luciferase knock-in reporter, 24 h; 100% = twice the neutral-well signal | reporter increase, % at 12.5 µM | hit rate 2% among 350,000 | AID 602393; in the data active means activation above about 40%; inconclusive means no clear call, values can overlap the other calls;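 further: a rise in the Bmi1 reporter signal indicates esBAF inhibition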
Numbers stand for hits; . = inactive; ? = inconclusive; / = no result shown. Most compounds without a hit are left out; they make up all but 4.2% or so of the library.

SMILES	hgDAF-12 ag	Wnt act	DAX1 StAR inh	ssDAF-12 act	hcDAF-12 act	esBAF inh
Cc1ccc2nc(NCc3ccccc3)[nH]c2c1	11	.	.	.	.	.
Cc1ccc(C)c(CSc2nnc(-c3ccccn3)n2N)c1	.	.	.	.	.	.
CC(SCc1ccccc1)C(=O)Nc1ccccc1-c1ccccc1 (configuration not stated)	.	/	.	.	6.1	/
COc1cccc2c1C(=O)c1c(O)c3c(c(O)c1C2=O)C[C@@](O)(C(=O)CO)C[C@@H]3O[C@H]1C[C@H](N)[C@H](O)[C@H](C)O1	.	.	.	2.2	.	.
Cc1ccc(-n2nnc(-c3cc4ccccc4nc3Cl)n2)cc1	.	.	.	1.4	.	45
Cc1ccnc(NC(=O)CNC(=O)c2ccc(C)s2)c1	.	.	4.0	.	.	?
O=C(Nc1nc2ccsc2c(=O)s1)c1ccc(F)cc1Cl	.	52	.	.	.	/
O=C(C1CC(=O)N(C2CCCCC2)C1)N1CCc2ccccc21 (configuration not stated)	.	.	.	.	6.2	/
Cc1n[nH]c(=O)nc1N/N=C/c1ccco1	.	48.7	.	.	.	/
C/C=C/c1ccc2c(c1)O[C@H](CN(C)C(=O)CN1CCOCC1)[C@H](C)CN([C@H](C)CO)S2(=O)=O	/	/	/	/	/	.
O=C(NCCc1ccccc1)c1nccc2ccccc12	.	.	.	.	.	80
COc1ccc(Nc2cc(Nc3ccccc3)ncn2)cc1	.	.	.	.	6.0	.
O=C(CCCOc1ccc(Cl)cc1)N1CCCCCC1	.	/	.	.	.	62.3
Cc1noc(C)c1NC(=O)Nc1ccc2c(c1)CC(=O)N([C@@H](C)CO)C[C@H](C)[C@@H](CN(C)C(=O)NC(C)C)O2	/	/	/	/	/	.
Cc1ccc(Nc2nc(CSc3nnnn3C)cs2)cc1	11	.	.	.	.	61
c1ccc(-c2nc(NCc3cccnc3)c3oc4ccccc4c3n2)cc1	.	.	.	.	6.3	.
C/C(=N\Nc1nc(C(C)(C)C)cs1)c1ccc(O)cc1	.	.	.	.	5.8	.
O=C(N/N=C/c1ccc2c(c1)OCO2)c1ccc2c(c1)OCCO2	13	.	.	.	.	/
Cc1ccn2c(Nc3ccc4c(c3)OCO4)c(-c3ccccn3)nc2c1	.	.	.	.	6.0	/
c1ccc2[nH]c(COCc3nc4ccccc4[nH]3)nc2c1	.	/	/	.	.	/
Cc1noc(C)c1S(=O)(=O)N(C)C[C@@H]1Oc2ccc(NS(=O)(=O)c3ccc(F)cc3)cc2CC(=O)N([C@H](C)CO)C[C@@H]1C	/	/	/	/	/	.
Cc1ccc(-c2ccc(C(=O)Nc3ccccc3)o2)c2ccccc12	.	.	.	.	.	.
Oc1ccc(/C=N/N2CCCCC2)cc1O	.	.	.	.	.	.
C[C@@H]1CN([C@H](C)CO)S(=O)(=O)c2ccc(C3=CCCCC3)cc2O[C@H]1CN(C)Cc1ccccc1F	/	/	/	/	/	.
Clc1ccc(N=C2SCCS2)cc1	.	.	.	.	.	/
SMILES	hgDAF-12 ag	Wnt act	DAX1 StAR inh	ssDAF-12 act	hcDAF-12 act	esBAF inh
COc1ccc(-n2nc3cc(C)c(N)cc3n2)cc1Cl	.	.	.	.	.	.
CCOc1ccccc1N(CC(=O)Nc1ccccc1F)S(=O)(=O)c1ccccc1	10.5	.	.	.	.	.
Clc1ccc(CSc2ncn(-c3ccccc3)n2)cc1	.	/	.	.	.	58
O=C(CCc1nc2ccccc2c(=O)[nH]1)NNC(=O)COc1ccccc1Cl	.	.	.	.	.	.
C[C@H]1CN([C@@H](C)CO)C(=O)c2cc(C#CC3CC3)cnc2O[C@@H]1CN(C)S(=O)(=O)c1cccc(F)c1	/	/	/	/	/	.
C[C@H](CO)N1C[C@H](C)[C@H](CN(C)Cc2cccnc2)Oc2ncc(/C=C/c3ccccc3)cc2C1=O	/	/	/	/	/	.
CCCCN1C(=O)C(O)=C(C(C)=O)C1c1ccccc1[N+](=O)[O-] (configuration not stated)	.	.	.	0.9	.	/
CN(C)c1nc(N/N=C/c2c[nH]c3ccccc23)nc(N2CCOCC2)n1	.	.	.	1.2	.	/
Clc1ccc(-c2nnc(NC3=NCCCCC3)o2)cc1	.	/	.	.	6.1	.
Cc1ccc(S(=O)(=O)Nc2cccc3c2O[C@@H](CN(C)S(=O)(=O)c2ccc(F)cc2)[C@H](C)CN([C@@H](C)CO)C3=O)cc1	/	/	/	/	/	.
C[C@@H]1CCCCO[C@H](CN(C)Cc2ccc(C(F)(F)F)cc2)[C@H](C)CN([C@H](C)CO)C(=O)c2cc(NC(=O)C3CCCCC3)ccc2O1	/	/	/	/	/	.
CO[C@H]1CN(C)C(=O)c2cc(NC(=O)Nc3cccc(F)c3)ccc2OC[C@@H](C)N(C(C)=O)C[C@H]1C	/	/	/	/	/	.
O=C(CC1CC1)N[C@@H]1CC[C@@H](CCNS(=O)(=O)c2ccc(Cl)cc2)O[C@H]1CO	/	/	/	/	/	.
COc1ccc(-c2noc(Cc3ccccc3OC)n2)cc1	.	/	.	.	.	?
CCCC(=O)Nc1ccc2c(c1)C(=O)N(C)C[C@H](OC)[C@H](C)CN(C(=O)c1ccncc1)[C@H](C)CO2	/	/	/	/	/	.
O=C(CCN1C(=O)c2ccccc2C1=O)N1CCOCC1	.	.	.	.	.	.
C[C@@H]1CN([C@H](C)CO)C(=O)Cc2cc(NC(=O)Cn3cnnn3)ccc2O[C@@H]1CN(C)C(=O)NC1CCCCC1	/	/	/	/	/	.
Cc1ccc(C)c(S(=O)(=O)N(C(=O)c2ccncc2)c2ccc(OC(=O)c3ccncc3)cc2)c1	.	48	.	.	.	/
O=C(C[C@H]1C[C@@H]2c3cc(NC(=O)Nc4ccccc4F)ccc3O[C@@H]2[C@H](CO)O1)NCCc1ccccc1	/	/	/	/	/	.
CC(C)C#Cc1cnc2c(c1)C(=O)N([C@H](C)CO)C[C@@H](C)[C@H](CN(C)Cc1ccccc1F)O2	/	/	/	/	/	.
O=C(Nc1ccc(F)c(Cl)c1)c1cc(C2CCCN(S(=O)(=O)c3ccccc3)C2)on1 (configuration not stated)	.	.	.	.	.	.
S=C(NCCc1ccccc1)Nc1cnc2ccccc2c1	.	.	.	.	.	44.3
Cc1cccnc1NC(=O)c1c(O)c2cccc3c2n(c1=O)CCC3	.	.	.	.	.	.
COc1ccc(Nc2oc(-c3ccc(Cl)cc3)nc2C#N)cc1	11	.	.	.	.	58
Cc1oc(-c2ccccc2Cl)nc1CS(=O)CC(=O)NCc1ccco1 (configuration not stated)	.	.	.	.	.	.
C[C@@H]1CCCCO[C@H](CN(C)C(=O)c2ccccc2)[C@H](C)CN([C@H](C)CO)C(=O)c2cc(NS(=O)(=O)c3cn(C)cn3)ccc2O1	/	/	/	/	/	.
